The structures appear in SMILES notation. Records with an inconclusive call do not appear. Where a call stands in place of a potency, no number is given. Activity calls are given as the source filed them. Calls follow the shape of the dose curve; as a rule, active = well fitted inhibition curve with a large enough effect; inconclusive = small, poorly fitted or top-dose-only effect; inactive = flat fitted curve, though single readings scatter.

The assay has as its target Aldehyde dehydrogenase, mitochondrial (Homo sapiens) (UniProt P05091). As to the kind of experiment: qHTS for Inhibitors of the Aldehyde Dehydrogenase Family (ALDH2) Primary screen (AID 2061308). Also: nearly all actives have a fitted effect of over 55% in size. Conditions: ALDH2 enzyme inhibition qHTS, 1536-well; series mostly up to 56 µM. In general terms: In qHTS, concentration-response curves come from the screen itself.
With `CCC(=O)Nc1ccc(Cl)cc1C(=O)c1ccc[nH]1`, the Potency result is “inactive”.
Take `CCCn1c(C)nc2c(NCCCN3CCCCC3C)nc(C)nc21` (configuration not stated): the Potency entry is “inactive”.
In the case of `COc1ccccc1-c1ccc(=O)n(CC(=O)NCCc2ccccc2)n1` it was “inactive”; in that of `COc1cccc(NC(=S)N2CCN(c3ccc(C(F)(F)F)cc3[N+](=O)[O-])CC2)n1`, “inactive”; in that of `Fc1cc(Nc2nc(-c3ccncc3)nc3ccccc23)ccc1-c1cccnc1`, “inactive”.
To `C=C1C(=O)O[C@@H]2C(OC(=O)/C(C)=C\C)/C(C)=C\C(=O)/C=C(\C)C[C@H](O)[C@@H]12` (some centres not stated) belongs “inactive”; to `O=C1c2ccccc2C(=O)N1c1ccc2ncccc2c1`, “inactive”; to `Cc1ccc(C)c(OCCn2c(CCNC(=O)C3CCCCC3)nc3ccccc32)c1`, “inactive”.
`Fc1ccc(-c2nc(CCCCSc3nnc(-c4cccc5ccccc45)o3)no2)cc1`: the Potency result was “inactive”.
As to `CC(C)(C)c1ccc(-c2ccc(=O)n(CC(=O)NCCc3ccccc3)n2)cc1`, the Potency result is “inactive”.
In the case of `Cc1cc(C)nc(NC(=S)N2CCN(c3ccccc3C#N)CC2)c1` it was “inactive”; in that of `FC(F)(F)c1ccc(CSc2nc3ncc(Br)cc3[nH]2)cc1`, “inactive”; in that of `COc1cccc(NC(=S)N2CCN(c3ncc(C(F)(F)F)cc3Cl)CC2)n1`, “inactive”.
To `COc1ccccc1CNc1ccc(S(=O)(=O)Nc2nccs2)cc1` belongs “inactive”; to `O=C1CCc2cc(S(=O)(=O)Nc3ccc(F)cc3)ccc2N1`, “inactive”; to `O=C1CCCC2=C1C(c1ccc(Cl)cc1)N=C(Nc1nc3ccccc3o1)N2` (configuration not stated), “inactive”.
As for `FC(F)(F)c1ccccc1-c1nc(NCc2ccc(-c3ccncc3)cc2)c2ccccc2n1`, the Potency result is “inactive”.

Source of the values: PubChem BioAssay (NCATS).
